In PubChem BioAssay AID777 (Sanford-Burnham Center for Chemical Genomics, 2007) one finds inhibition data, which are given here for 101 compounds.

Out of some 96,000 compounds screened, about 19,000 (20%) were called active.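 How the source made its calls: active means blocking of liver enzyme CYP2C9 beyond about 50% at 5 µM (limit read from the data); inactive means the rest.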 Only a sample is shown.

This assay deals with Cytochrome P450 2C9 (Homo sapiens) (UniProt P11712). Nature of the assay: blockers of cytochrome P450 2C9 activity – biochemical, luminescence, ADME assay, primary screen (AID 777). The note with it: CYP2C9 Supersomes, luciferin-H conversion, at 5 µM, stronger effect = higher value.
Sequence of Cytochrome P450 2C9 (Homo sapiens) (P11712 whole entry, looked up): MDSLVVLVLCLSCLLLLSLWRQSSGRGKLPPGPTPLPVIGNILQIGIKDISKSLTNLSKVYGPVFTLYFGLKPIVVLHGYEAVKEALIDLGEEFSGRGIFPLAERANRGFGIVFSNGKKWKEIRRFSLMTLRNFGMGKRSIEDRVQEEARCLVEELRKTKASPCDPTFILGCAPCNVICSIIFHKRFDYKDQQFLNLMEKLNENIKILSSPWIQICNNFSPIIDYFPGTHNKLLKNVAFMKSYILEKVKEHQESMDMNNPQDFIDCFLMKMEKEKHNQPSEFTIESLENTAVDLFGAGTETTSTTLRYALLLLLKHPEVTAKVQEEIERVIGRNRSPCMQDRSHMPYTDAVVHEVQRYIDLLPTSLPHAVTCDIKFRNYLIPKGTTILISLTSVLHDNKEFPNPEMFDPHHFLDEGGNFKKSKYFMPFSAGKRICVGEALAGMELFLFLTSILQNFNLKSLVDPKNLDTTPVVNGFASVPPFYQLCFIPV
In the case of `CCN(CC)S(=O)(=O)c1cc([N+](=O)[O-])ccc1NNC(=O)Nc1ccccc1`, the inhibition – broadly, the relative decrease from the control value, in per cent – was 25.7% (inactive). As for `COc1ccc(NC(=O)CN2CCN(S(=O)(=O)c3ccc(F)cc3)CC2)cc1Cl`, the figure is 17.3% (inactive); as for `O=C(C1CCCO1)N(Cc1ccccc1)c1ccccc1` (stereo unspecified), -4% (inactive). For the compound `Cc1ccc(C(=O)NCCNS(=O)(=O)c2ccccc2)cc1`, the inhibition is 60% (active). To `O=C(NC1=NCCS1)c1ccc(Cl)s1` belongs 3.9% (inactive); to `CCCSC(=S)NC1CCS(=O)(=O)C1` (stereo unspecified), 19.1% (inactive); to `O=C(O)c1ccc(COCC(F)(F)F)cc1`, -1.6% (inactive). To `CC(=O)Nc1cc2ccc(OC(C)=O)cc2oc1=O` belongs -29.1% (inactive); to `O=C(Nc1nnc(CCOCCOCCc2nnc(NC(=O)c3ccco3)s2)s1)c1ccco1`, 19.4% (inactive); to `O=c1c2ccccc2oc2nc3n(c(=O)c12)CCCS3`, -21.3% (inactive). On to `Cc1cccc2cc(CN(Cc3nnnn3Cc3ccccc3)C3CCCC3)c(=O)[nH]c12`, for which the inhibition is 91.5% (active). As for `O=C(Nc1ccc2c(c1)OCCO2)c1ccc(Cl)c(S(=O)(=O)N2CCCCC2)c1`, the inhibition was 97.2% (active). For `CC(=O)Oc1ccc(C)cc1N1C(=O)c2ccc(C(=O)O)cc2C1=O`, the inhibition is -17.9% (inactive).

For `Cc1cnc(NC(=O)CSc2nnc(-c3ccc(Cl)cc3Cl)n2N)s1`, the inhibition is 46.7% (inactive).

For the compound `O=c1/c(=C/c2ccc(CNS(=O)(=O)c3ccccc3)o2)sc2n1CCN=2`, the inhibition is 71.2% (active). `Cc1noc(C)c1CSc1nnc2ccc3ccccc3n12`: the inhibition was 4.4% (inactive). To `O=C(COc1cccc(-n2cnnn2)c1)NCCC1=CCCCC1` belongs 79.4% (active). As for `CC(=O)OCc1cc(=O)n(C)c(=O)n1C`, the figure is -5.9% (inactive); as for `CC1CCCN(C(=O)Cn2c(=O)oc3ccccc32)C1` (stereo unspecified), 7.8% (inactive); as for `CC(C)(C)n1c(=O)[nH]c2c(c1=O)CCC2`, -7.2% (inactive). Take `CCC(C)(C)n1nnnc1C(c1cccs1)N1CCN(Cc2ccccc2)CC1` (stereo unspecified): the inhibition is 43.4% (inactive). For the compound `CCOc1ccc(NC(=O)CCS(=O)(=O)c2cccc3nsnc23)cc1`, the inhibition is 33.7% (inactive).

`CCn1c2c(c3ccc(OC)cc31)CCCC2=O`: the inhibition is 41.1% (inactive). As for `CCOC(=O)CSc1nnc(CNC(=O)c2cccs2)n1-c1cc(OC)ccc1OC`, the figure is 31.7% (inactive); as for `Cc1ccc(-n2ncc3c(=O)[nH]cnc32)c(C)c1`, 2.5% (inactive); as for `Cc1ccc(/C=N/NC(=O)C(NC(=O)c2ccccc2)c2n[nH]c(=O)c3ccccc23)cc1` (stereo unspecified), 56.5% (active). On to `NC(=O)COc1ccc(/C=N/NC(=O)C2CCCN2S(=O)(=O)c2ccc(Cl)cc2)cc1` (stereo unspecified), for which the inhibition was 67.3% (active). As for `O=C(CN1CCOCC1)Nc1ccccc1`, the figure is 11.4% (inactive).

Regarding `Cc1ccc(O)c(CNc2nc3ccccc3n2C)c1`, the inhibition was 21.9% (inactive). As for `O=C(Nc1cnn(Cc2ccc(Cl)cc2)c1)C1CCCC1`, the inhibition is 56.1% (active). To `CNC(=S)NNC(=O)c1sccc1OCc1ccccc1` belongs 12.2% (inactive); to `O=C1CCCC2=C1C(c1cccs1)n1nc(SCc3ccccc3)nc1N2` (stereo unspecified), -9.5% (inactive); to `CCC1CCCCN1CCNC(=O)c1[nH]c(C)c(C(C)=O)c1C` (stereo unspecified), 9.6% (inactive).

For `COc1ccc(N=Cc2c(O)[nH]c3ccccc23)cc1OC`, the inhibition is 2.9% (inactive). Take `COCCNC(=O)C(c1ccc(C)o1)N(Cc1cccs1)C(=O)c1snc(C(N)=O)c1N` (stereo unspecified): the inhibition was 3.7% (inactive). As for `O=C(N/N=C\c1cccc(Br)c1)c1ccccc1-n1cccc1`, the figure is 66.3% (active); as for `CC1CN(c2cc(=O)n(-c3cccc(Br)c3)c(=O)[nH]2)CC(C)O1` (stereo unspecified), -3.4% (inactive).

Consider `COc1ccc(NC(=O)CN(C)S(=O)(=O)c2ccccc2)cc1OC`, for which the inhibition was 21.2% (inactive). To `CCS(=O)(=O)n1nc(-c2ccccc2)nc1SCc1ccccc1` belongs 87.9% (active). Turning to `COc1cc2[nH]c(=S)n(Cc3ccc(C)o3)c(=O)c2cc1OC`, the inhibition is -0.8% (inactive). To `COc1ccc(-c2noc(CSc3ccc(C)cc3)n2)cc1` belongs 52.3% (active); to `CC(=O)Nc1ccc(C(=O)CSc2nnc(Cc3ccccc3)o2)cc1`, 33.3% (inactive); to `FC(F)(F)c1ccc2nnc(-c3c(Cl)cccc3Cl)n2c1`, 25.7% (inactive). Take `CC(C)NC(=O)CCCn1c(=S)[nH]c2cc3c(cc2c1=O)OCO3`: the inhibition is 12.3% (inactive). In the case of `COc1cccc(C(=O)Nc2ccc(N3CCCC3)cc2)c1`, the inhibition was 11.9% (inactive). As for `Cc1ccoc1C(=O)Nc1cccc(Oc2ccccc2)c1`, the figure is 34% (inactive); as for `CN(C)c1cc[n+](Cc2ccccc2)cc1`, 2.2% (inactive); as for `CCOc1ccc(NC(=O)N(CCC(C)C)C(C)c2ccco2)cc1` (stereo unspecified), 43.6% (inactive). For `CCOC(=O)c1c(NC(=O)c2ccc(Br)o2)sc2c1CCCC2`, the inhibition was 10.2% (inactive). As for `Cc1ccc(-n2nc3c(c2NC(=O)c2ccc4c(c2)OCO4)CSC3)c(C)c1`, the inhibition is 1.1% (inactive). As for `COc1ccc(CCNC(=O)c2ccc3c(c2)NC(=O)C(N2CCOCC2)S3)cc1OC` (stereo unspecified), the figure is 50.1% (active); as for `Cc1cc(NC(=O)COc2ccc(Cl)cc2Cl)n(CCC#N)n1`, 16.2% (inactive). As to `CCOc1cc2c(cc1OCC)C(C(=O)O)C(c1ccc(OC)c(O)c1)N(C)C2=O` (stereo unspecified), the inhibition was -10% (inactive). To `CC1CN(c2cc(=O)n(Cc3ccc(F)cc3)c(=O)[nH]2)CC(C)O1` (stereo unspecified) belongs -11% (inactive). As for `O=C(CN1CCN(C2CCCCC2)CC1)Nc1ccccc1N1CCCCC1`, the figure is -1.6% (inactive). Regarding `O=C(O)CCC(=O)N(Cc1cccs1)Cc1cccs1`, the inhibition is 31.5% (inactive). For the compound `COc1cccc(-c2nn(C)c3sc(C(=O)N4CCN(c5ccccc5)CC4)cc23)c1`, the inhibition is 68.5% (active).

Take `Cn1c(=O)[nH]c(=O)c2c1nc(N(CCO)Cc1ccccc1)n2Cc1ccccc1Cl`: the inhibition is 25.8% (inactive). For `CCCCCn1c(SCCC(C)C)nc2c1c(=O)[nH]c(=O)n2C`, the inhibition is 10.1% (inactive).

Regarding `Cc1onc(-c2ccccc2Cl)c1C(=O)NCCn1ccc2ccccc21`, the inhibition is 54.6% (active). As for `CC(C)C(=O)N1c2ccccc2NC2=C(C(=O)CCC2)C1c1ccc(N(C)C)cc1` (stereo unspecified), the figure is 16.8% (inactive); as for `Nc1ccc(C(=O)OCC(=O)NC2CCCc3ccccc32)cc1[N+](=O)[O-]` (stereo unspecified), -4.1% (inactive); as for `COc1c(C)cccc1C(=O)Nc1cc(Cl)ccc1N1CCOCC1`, 26.5% (inactive). As for `COc1cc(CNCc2cccs2)cc(Br)c1OC`, the figure is 8.7% (inactive); as for `CSc1nnc2c(n1)OC(c1cn(C)c3ccccc13)N(C(C)=O)c1ccccc1-2` (stereo unspecified), 1.6% (inactive); as for `Cn1c(=N)n(CC(O)c2ccccc2)c2ccccc21` (stereo unspecified), -27.2% (inactive). As for `COc1ccccc1N1CCN(C(=O)c2cn(-c3ccccc3)nc2-c2cccnc2)CC1`, the inhibition was 92% (active). Regarding `O=C(NNC(=O)c1cccnc1)Nc1ccccc1`, the inhibition was -10.1% (inactive). As to `O=C(Nc1cc(-c2nn(CC(=O)N3CCCCC3)c(=O)c3ccccc23)ccc1N1CCOCC1)c1ccc(Cl)cc1`, the inhibition was 0.2% (inactive). In the case of `COc1cc(SC)ccc1C(=O)NCCOc1ccccc1Cl`, the inhibition is 28.9% (inactive). As to `Cc1cc(-c2ccccc2)nc(N2CCC(C(=O)NC34CC5CC(CC(C5)C3)C4)CC2)n1`, the inhibition was 11.4% (inactive).

As to `CC(C)c1ccc(N2CCN(C(=O)c3ccccc3NC(=O)/C=C(\C(=O)O)c3ccccc3)CC2)cc1`, the inhibition is 18% (inactive).

For the compound `COCc1[nH][nH]c(=O)c1C=Nc1ccc(F)cc1F`, the inhibition is -10% (inactive).

As for `CS(=O)(=O)N1CCN(c2cccc(Cl)n2)CC1`, the inhibition is 19.9% (inactive). As for `CCOC(=O)N1CCC(Nc2c(NCCN3CCN(c4cccc(Cl)c4)CC3)c(=O)c2=O)CC1`, the figure is 0.8% (inactive); as for `CS(=O)(=O)N(CC(=O)Nc1ccc(Cl)c(Cl)c1)C1CCCCC1`, 59.4% (active). To `CCN(CC)C(=O)CSC1c2ccccc2C(=O)N1c1ccccc1` (stereo unspecified) belongs -6.2% (inactive).

In the case of `COc1ccc(Cn2c(=O)sc3ccccc32)cc1OC`, the inhibition was 29.2% (inactive). For `O=C(Nc1cccc2ccccc12)c1onc2c1CCCC2`, the inhibition is -38.6% (inactive). As for `O=c1c2ccccc2nnn1CSc1nnnn1-c1ccccc1`, the figure is -35.7% (inactive); as for `CCN(CC)c1nc(-c2ccccc2)cc(C(F)(F)F)c1C#N`, 89.5% (active); as for `O=C(O)c1cscn1`, -3.7% (inactive). As to `Cc1cc(C(=O)Nc2c(C)nn(Cc3ccccc3)c2C)on1`, the inhibition is 22.4% (inactive).

Take `COc1ccc(Nc2cc(=O)oc3ccccc23)cc1`: the inhibition is -27.6% (inactive). As to `C=CCOc1ccc(Cl)cc1CNCCCN1CCOCC1`, the inhibition is 9.4% (inactive). To `O=c1c2ccccc2nc2n1C(CSCc1cccc(C(F)(F)F)c1)CS2` (stereo unspecified) belongs 38.6% (inactive). For the compound `COc1ccccc1NC(=O)COc1ccc(C(=O)OCC(=O)N(C(C)C)C(C)C)cc1OC`, the inhibition is 37.6% (inactive). For `Cc1cc(=O)[nH]c(SCC(N)=O)c1C#N`, the inhibition was 1.6% (inactive).

For the compound `CCOC(=O)CC1C(=O)NCCN1C(=O)COc1ccc(Br)cc1C` (stereo unspecified), the inhibition is -12% (inactive). As for `COc1ccc(C2C(C#N)=C(/N=C/N3CCOCC3)OC3=C2C(=O)CC(C)(C)C3)cc1OC` (stereo unspecified), the figure is 69% (active). On to `Cc1cccc(NC(=O)CSc2nc3c(c(=O)[nH]2)CCCC3)c1C`, for which the inhibition is 35.7% (inactive). As for `O=C(O)C1CCN(C(=O)OCc2ccccc2)CC1`, the figure is 5.6% (inactive); as for `O=C(c1ccc(Cl)cc1)c1cnc(Nc2ccccc2)s1`, 21.7% (inactive); as for `CN(C)CCCn1c(N)c(C#N)c2nc(C#N)c(C#N)nc21`, -11.9% (inactive).

Consider `C[C@@H](Nc1nc(-c2ccccc2)nc2c1oc1ccccc12)C(=O)O`, for which the inhibition was 11.2% (inactive). For the compound `O=C(NCc1ccco1)c1ccc(Cn2c(=O)c3sccc3n(Cc3ccc(F)cc3)c2=O)cc1`, the inhibition was 79.7% (active). As for `COC(=O)c1ccc(NCC(=O)c2ccccc2)cc1`, the figure is 48.7% (inactive); as for `Cc1nn(Cc2ccccc2)c(Cl)c1C(=O)OC1CCOC1=O` (stereo unspecified), 5.7% (inactive). As for `CCOc1c2ccc(C(=O)NCc3ccc(OC(F)(F)F)cc3)cc2nn1C`, the figure is 19% (inactive); as for `CC1CN(Cc2nc3c(c(=O)n(C)c(=O)n3C)n2Cc2cccc(Cl)c2)CC(C)O1` (stereo unspecified), 28% (inactive); as for `O=C(CCN1c2ccccc2Sc2ccccc21)Nc1ccccc1`, 95.4% (active).
